Inconclusive results are not listed. Calls of active or inactive are those of the source. Calls come from the whole dose curve.

The target of the assay is Estrogen receptor (Homo sapiens) (UniProt P03372). The assay is described as follows: qHTS assay for small molecule agonists of estrogen receptor alpha signaling (AID 588514).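 For activation: 0% = vehicle only and 100% = reference agonist.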 Note: nearly all actives have a fitted effect of over 70% in size. As to conditions: ER-alpha-UAS-bla HEK293, beta-lactamase ratio, 18 h; series mostly up to 76.8 µM; activation: at the top concentration. The source says: NIH Chemical Genomics Center [NCGC]
Estrogen receptor (Homo sapiens), sequence (P03372 whole entry, looked up): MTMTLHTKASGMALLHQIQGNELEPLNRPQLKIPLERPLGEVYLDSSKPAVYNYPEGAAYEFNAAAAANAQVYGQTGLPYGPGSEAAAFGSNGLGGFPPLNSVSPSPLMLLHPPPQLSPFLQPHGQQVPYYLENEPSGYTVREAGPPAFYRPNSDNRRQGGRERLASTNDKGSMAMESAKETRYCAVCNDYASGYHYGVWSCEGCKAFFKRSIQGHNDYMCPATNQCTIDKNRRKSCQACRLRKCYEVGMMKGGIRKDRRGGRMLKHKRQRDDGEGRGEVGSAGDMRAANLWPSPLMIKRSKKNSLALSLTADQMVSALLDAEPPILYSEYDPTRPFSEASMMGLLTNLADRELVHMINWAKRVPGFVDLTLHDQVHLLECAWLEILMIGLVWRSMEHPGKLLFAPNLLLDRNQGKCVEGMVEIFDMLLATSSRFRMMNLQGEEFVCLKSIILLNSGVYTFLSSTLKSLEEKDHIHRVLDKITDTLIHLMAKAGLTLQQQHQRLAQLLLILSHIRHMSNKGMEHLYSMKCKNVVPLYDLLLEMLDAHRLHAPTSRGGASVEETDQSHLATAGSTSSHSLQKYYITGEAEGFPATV
U.S. Environmental Protection Agency [EPA]
National Institutes of Environmental Health Sciences [NIEHS]
National Toxicology Program [NTP]
Estrogen receptor alpha (ER-alpha) is an important member of nuclear hormone receptors. ER-alpha plays important role in breast cancer as well as in other women's health issues. The majority of breast cancers is estrogen receptor (ER) positive and depends on estrogen for growth. There is also growing concern for some of environmental chemicals which may contribute the increasing the incidence of breast cancer. Therefore, it is important to understand the effect of environmental chemicals in ER-alpha signaling pathway.
NCGC Assay Protocol Summary
Using a beta-lactamase reporter-gene under control of the ER response element, a cell-based assay [ER-alpha-UAS-bla GripTiteTM cell-Based Assay from Invitrogen] was used to measure ER-alpha signaling pathway in agonist mode. ER-alpha-UAS-bla-GripTite HEK 293 cells were used with assay medium containing 2% charcoal/dextran treated FBS, 0.1 mM NEAA and 1 mM sodium pyruvate. Cells were cultured in this assay medium overnight in the flasks before the assay. The assay was performed in clear bottom black Greiner 1536-well plates. 17-beta-estradiol was used as a positive control in the screen. Library compounds were measured for their ability to either stimulate the reporter gene activity. Compounds were screened in a titration series in 1536-well format. […] Data was normalized relative to 17-beta-estradiol control (20 nM, 100%), and DMSO only wells (basal, 0%). Concentration-response titration points for each compound were fitted to the Hill equation yielding concentrations of half-maximal stimulation (EC50) and maximal response (efficacy) values.
qHTS protocol for ER-alpha beta-lactamase assay in agonist mode
[Step] [Parameter] [Value] [Description]
1. Reagent; 6 uL; 5000 cells/well
2. Incubation; 37 C for 4 hrs
4. Controls (17-beta-estradiol); 23 nL
- Dose response, start 1uM, 1:3 dilutions with duplicates
- Two columns with 20 and 0.5 nM (final) concentration.
5. Incubation; 37 C for 18 hrs
6. Detection reagent; 1 uL of CCF4-dye
7. Incubation; RT for 2 hrs
8. Detection; Fluorescence; Envision plate reader or Acumen plate reader
With `CN(C)c1ccc(N)cc1`, the “activation” value is -0.0325% (inactive). As for `Cc1ccc(N)cc1C`, the “activation” value is 1.35% (inactive). In the case of `ClC(Br)Br`, the “activation” value is -4.51% (inactive). As for `Nn1cnnc1`, the “activation” value is -1.17% (inactive).

Regarding `O=[N+]([O-])c1c(Cl)c(Cl)c(Cl)c(Cl)c1Cl`, the Potency entry was “inactive”. Regarding `N#CC(Br)Br`, the “activation” value is -5.36% (inactive). Consider `[N-]=[N+]=[N-]`, for which the “activation” value is -7.02% (inactive). For `CN(C)c1ccc(N(C)C)cc1`, the “activation” value is -3.32% (inactive). With `CCCCOC(C)=O`, the “activation” value was 0.134% (inactive). Take `CC(C#N)CCC#N` (stereo not given): the “activation” value was 1.94% (inactive). On to `Nc1c(Cl)cc([N+](=O)[O-])cc1Cl`, for which the Potency entry is “inactive”.

In the case of `CCCCCCCCCCCCCl`, the “activation” value is -2.64% (inactive). Regarding `Nc1c(Br)cc([N+](=O)[O-])cc1[N+](=O)[O-]`, the “activation” value was -8.71% (inactive). With `Oc1cccc(Cl)c1`, the “activation” value is 10.3% (inactive). Still for that read-out and setting: then `ClCc1ccccn1`, with -8.86% (inactive). As for `O=[N+]([O-])c1ccc2c3c(cccc13)CC2`, the Potency result is “inactive”. For the compound `CCBr`, the “activation” value was -1.32% (inactive).

On to `O=[N+]([O-])c1ccc(Cl)c(Cl)c1Cl`, for which the “activation” value is -0.673% (inactive). As to `N#CCCC#N`, the “activation” value is 0% (inactive). Still for that read-out and setting: then `C=CCCl`, with 5.7% (inactive); and `O=[N+]([O-])c1cc(Cl)c(Cl)cc1Cl`, with -1.23% (inactive); and `c1ccc(P(c2ccccc2)c2ccccc2)cc1`, with -0.387% (inactive). Consider `C[N+](=O)[O-]`, for which the “activation” value is -1.33% (inactive). For `Cc1ccc([N+](=O)[O-])cc1`, the “activation” value is 1.45% (inactive). Take `ClC(Cl)c1ccccc1`: the “activation” value was -2.3% (inactive). Regarding `Cl/C=C/Cl`, the “activation” value is 4.13% (inactive).

As to `Cc1coc2c1CCC(C)C2` (stereo not given), the “activation” value is 5.86% (inactive). For `O=[N+]([O-])CCO`, the “activation” value was -9% (inactive).

Take `N#CC(Cl)(Cl)Cl`: the “activation” value is -7.54% (inactive). In the case of `C=CC#N`, the “activation” value was -6.19% (inactive). `O=[N+]([O-])c1ccccc1CCl`: the “activation” value is 0.421% (inactive). As for `O=[N+]([O-])c1ccccc1-c1ccccc1`, the “activation” value is -4.14% (inactive). `Cc1cc(-c2ccc(N)c(C)c2)ccc1N`: the Potency was 22.4 µM (active). In the case of `COc1c(C(C)(C)C)cc([N+](=O)[O-])c(C)c1[N+](=O)[O-]`, the Potency was 7.08 µM (active). Consider `ClP(Cl)(Cl)(Cl)Cl`, for which the “activation” value was -5.99% (inactive). Consider `Clc1cc(Cl)c(Cl)c(Cl)c1`, for which the “activation” value is -4.12% (inactive). On to `C=CC(=O)OCC(C)C`, for which the “activation” value is -0.844% (inactive). Regarding `CN(C)C(=O)Cl`, the “activation” value was -3.15% (inactive). On the same count and under the same terms, the same measure for `CCCC[N+](=O)[O-]`: -0.857% (inactive); for `Nc1ncc([N+](=O)[O-])s1`: -8.43% (inactive).
